Compound activity deposited in PubChem BioAssay by National Center for Advancing Translational Sciences (NCATS).
D2 ag-1 – agonists of human D2 dopamine receptor (beta-arrestin); DiscoveRx PathHunter D2 beta-arrestin, luminescence, 90 min; 100% = 57 uM dopamine signal; activation, % (concentration not given with the values); actives 0.084% (n = 360,000); in the data active = activation above about 40%; inconclusive = between about 15% and that limit
Target sequence (P14416 whole entry, looked up): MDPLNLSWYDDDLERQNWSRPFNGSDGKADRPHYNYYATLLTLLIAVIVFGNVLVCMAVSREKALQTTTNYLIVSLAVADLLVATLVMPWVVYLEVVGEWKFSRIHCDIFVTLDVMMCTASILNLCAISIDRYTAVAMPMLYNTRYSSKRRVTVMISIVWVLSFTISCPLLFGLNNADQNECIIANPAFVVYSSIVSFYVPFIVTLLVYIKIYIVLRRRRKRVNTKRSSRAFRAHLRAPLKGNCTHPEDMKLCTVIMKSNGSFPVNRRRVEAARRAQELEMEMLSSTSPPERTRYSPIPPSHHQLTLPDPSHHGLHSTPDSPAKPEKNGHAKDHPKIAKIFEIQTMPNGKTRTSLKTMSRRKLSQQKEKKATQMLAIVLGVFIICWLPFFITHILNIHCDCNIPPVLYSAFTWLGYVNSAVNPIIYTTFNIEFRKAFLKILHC
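DiscoveRx PathHunter D2 beta-arrestin cells (2,100/well) attached overnight, then compound-stimulated 90 min at 37 C in HBSS/10 mM HEPES/0.1% Tween-20 buffer; beta-galactosidase complementation read by luminescence after 1 h at ambient temperature. Dopamine 57 uM final (EC100) as control.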
D2 PAM-1 – positive allosteric modulators of human D2 dopamine receptor; actives 0.23% (n = 360,000); potentiation, % (no concentration beside the values); DiscoveRx D2 beta-arrestin cells, luminescence, 90 min; 100% = 57 uM dopamine signal; in the data active = potentiation above about 50%; inconclusive = mostly about 30% to 49%
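D2 cells co-treated with compound plus 50 nM dopamine (EC20) for 90 min at 37 deg C to detect potentiation. Beta-arrestin recruitment was read as enzyme-fragment luminescence after 1 h at ambient temperature. Full response was set by 57 uM dopamine.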
D2 ag-2 – agonists of human D2 dopamine receptor; P14416; HEK293 T-REx D2 cells, calcium flux agonist mode; activation, % at 2 µM; actives 0.53% (n = 340,000);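 active = activation over 3 SD above normal in the single-dose calcium agonist read, cut at about 30% in these data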
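Agonism is scored from calcium flux in a force-coupled, inducible HEK293 cell line expressing D2, read kinetically for 180 s after compound addition against dopamine controls.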
D2 antagonist – D2 dopamine receptor (human) antagonism. P14416. HEK293 TREx D2 cells, calcium flux, dopamine EC80. inhibition, % at 10 µM. actives 2% (n = 340,000). AID 485344; in the data active = inhibition above about 30%; inactive = below that, where a call was filed
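Dopamine at EC80 is the agonist stimulus; test compounds precede it by 180 s. Calcium flux read kinetically in a force-coupled, inducible HEK293 T-REx D2 cell line.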
D2 PAM-2 – D2 dopamine receptor (human) potentiation; P14416; HEK293 T-REx D2, calcium flux, EC20 dopamine potentiation; potentiation, % at 10 µM; actives 0.34% (n = 340,000);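 active = potentiation over 3 SD above the plate norm, cut at about 30% in these data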
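Tetracycline-induced HEK293 T-REx cells force-coupled to calcium signalling expressed D2; compounds were pin-added after a 10 s baseline, read kinetically 180 s, then an EC20 dopamine challenge followed with a further 180 s calcium read.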
Of the large screens only hits and unclear results are named; the others gave an inactive call. Hits are enriched below; roughly 2.4% of the tested compounds scored in any of these assays.

Oc1ccc(N=Nc2ccccc2)cc1	D2 antagonist 33.2
c1ccc2c(NC3CCCC3)nnc(NC3CCCC3)c2c1	D2 antagonist 49.2
CCN(CC)CCCNC(=O)C(C)Sc1nc(-c2ccccc2)cc(C(F)(F)F)n1 (stereo not given)	D2 antagonist 31.2
CCNc1nc(NCC)nc(N/N=C/c2ccc(N(C)C)cc2)n1	none
CCC(C)Sc1nc2c(c(=O)[nH]c(=O)n2C)n1CCc1ccccc1 (stereo not given)	none
O=C(CSc1cccc(C(F)(F)F)c1)Nc1ccc(Cl)cc1Cl	D2 antagonist 48.6
CCc1ccc(N(C(C)=O)C2C=CS(=O)(=O)C2)cc1 (stereo not given)	D2 antagonist 37
COC(=O)c1ccc(NC(=O)c2cn(-c3ccccc3)nc2-c2ccncc2)cc1	D2 antagonist 91.4
CCOC(=O)C1CCN(CC(=O)Nc2c(C(=O)OC)[nH]c3ccccc23)CC1	D2 ag-2 35.2, D2 antagonist 48.8 (no result: D2 ag-1, D2 PAM-1)
CCCOc1ccc(CNC(=O)C(NS(=O)(=O)c2cccs2)C(C)C)cc1 (stereo not given)	none (no result: D2 ag-1, D2 PAM-1, D2 antagonist)
CCOC(=O)c1ccccc1NC(=O)CSc1ncc(CO)n1Cc1ccc(C)cc1	none (no result: D2 ag-1, D2 PAM-1, D2 antagonist)
Cc1ccccc1C(=O)NC1CC2CCCC(C1)N2Cc1ccccc1 (stereo not given)	D2 antagonist 71.4
O=C(Nc1ccc2c(c1)OCCO2)c1cc2ccccc2o1	D2 antagonist 33
CCN(CC)CC(O)COc1ccccc1C(=O)CCc1ccccc1 (stereo not given)	none
CCc1ccc(-c2nc(CS(=O)CC(=O)NCCc3ccc(C)cc3)c(C)o2)cc1 (stereo not given)	none (no result: D2 ag-1, D2 PAM-1, D2 antagonist)
CCOC(=O)Cc1ccc(NC(=O)Nc2cccc(OCc3cc(=O)n4cc(C)ccc4n3)c2)cc1	none (no result: D2 ag-1, D2 PAM-1, D2 ag-2, D2 antagonist)
N#CC1=C(N)Oc2cc(O)c(Cl)cc2C1c1cccnc1 (stereo not given)	none
CN1CCN(S(=O)(=O)c2ccc(C(=O)Nc3ccccc3)cc2)CC1	none
CS(=O)(=O)N1CCN(c2ccc(NC(=S)NC(=O)c3ccccc3[N+](=O)[O-])cc2)CC1	D2 antagonist 33
Cc1cc(C)cc(N2C(=O)C3C4C=CC(C4)C3C2=O)c1 (stereo not given)	D2 PAM-2 37.4 (no result: D2 ag-2, D2 antagonist)
CC(/C=N/NC(=O)c1ccncc1)=C\c1ccccc1	none
COc1cc2c(cc1OC)[C@@H]1Cc3ccc(OC)c(OC)c3CN1CC2	D2 antagonist 57
COC(=O)c1[nH]c2cccc(C)c2c1NC(=O)CN1CCN(C(=O)c2ccco2)CC1	none
COc1ccc(/C(C)=N/Nc2nccnc2Cl)cc1	D2 antagonist 35.7
Cc1ccc(S(=O)(=O)N2CCOCC2)cc1C(=O)N1CCOCC1	none (no result: D2 ag-2, D2 antagonist)
COc1ccc(C)cc1NC(=O)NCCC1=CCCCC1	D2 antagonist 86
Cc1ccc(C(=O)Nc2nnc(S(=O)(=O)N(C)Cc3ccc(Cl)cc3)s2)cc1	none (no result: D2 ag-1, D2 PAM-1, D2 antagonist)
Cc1noc(-c2ccc(-c3noc(-c4ccc(Cl)cc4)n3)cc2)n1	none (no result: D2 ag-1, D2 PAM-1, D2 ag-2, D2 antagonist)
Cn1c(CCN2CCCCC2)nc2cc(NS(=O)(=O)c3ccccc3)ccc21	D2 antagonist 38
CC1CCN(CCOCCOc2ccc(Br)cc2Cl)CC1	none (no result: D2 ag-2, D2 antagonist, D2 PAM-2)
COC(=O)c1cc2n(n1)CCN(Cc1ccc(OC)cc1)C2=O	none
CC(OC(=O)c1c2c(nc3ccccc13)/C(=C\c1ccc3c(c1)OCO3)CCC2)C(=O)Nc1ccc(S(N)(=O)=O)cc1 (stereo not given)	D2 ag-2 100
COc1ccc(NC(=O)CN2CCN(c3ccccc3F)CC2)cc1	none
CC(=O)c1ccc(NC(=O)COC(=O)CCN2C(=O)c3cccc([N+](=O)[O-])c3C2=O)cc1	none
Cc1nnc2n1N=C(c1ccc(OC(F)F)cc1)C(C)S2 (stereo not given)	D2 antagonist 56
O=C(CCc1ccccc1)NC1CC(=O)N(c2ccccc2)C1 (stereo not given)	none (no result: D2 ag-1, D2 PAM-1, D2 antagonist)
CC(=O)NCCCC(=O)NNC1CC(=O)N(c2cccc(Cl)c2)C1=O (stereo not given)	D2 antagonist 37.1
c1ccc(Nc2c(-c3c[nH]c4ccccc34)nc3ccccn23)cc1	none (no result: D2 ag-1, D2 PAM-1, D2 antagonist)
Cc1ccc(NC(=O)Cc2c(C(=O)O)c(C)cn2C)cc1Cl	none (no result: D2 ag-1, D2 PAM-1, D2 antagonist)
Cc1c(Cl)cccc1NC(=S)NC1CCN(Cc2ccccc2)CC1	D2 antagonist 85
O=C1/C(=C\c2ccco2)SC(=S)N1c1ccccc1	D2 antagonist 47.5
Cc1cc(Cl)c2oc(C(=O)N3CCOCC3)c(C)c2c1	none (no result: D2 ag-2, D2 antagonist, D2 PAM-2)
Cc1ncoc1C(=O)N1CCc2c([nH]c3ccccc23)C1C1CCCCC1 (stereo not given)	none
COc1cccc(-n2c(SCC(=O)NCc3ccco3)nnc2-c2c[nH]c3ccccc23)c1	D2 antagonist 48
COCCOC(=O)c1c(C)oc2ccc(OCc3ccccc3)cc12	D2 antagonist 64
CC(C)N1CC(COc2ccc(Br)cc2)OC1=O (stereo not given)	D2 antagonist 41.2
CCOc1ncccc1C(=O)OCC(=O)NC1CCCCCC1	D2 antagonist 31
COc1cccc(NC(=O)c2sc3nc(C)c(C(=O)Nc4ccc(C)cc4C)c(-c4ccco4)c3c2N)c1	none (no result: D2 ag-1, D2 PAM-1, D2 antagonist, D2 PAM-2)
Cn1cc(C(=O)N2CCN(c3cccc(C(F)(F)F)c3)CC2)c2c3ccccc3n(C)c2c1=O	none (no result: D2 ag-1, D2 PAM-1, D2 antagonist)
COc1ccc(N2CCN(C(=O)CCS(=O)(=O)c3ccc(OC)cc3)CC2)cc1	D2 PAM-2 31.6
CN(C)c1ccc(CNC(=O)CCC(=O)N2Cc3ccccc3Oc3ncccc32)cc1	none (no result: D2 ag-1, D2 PAM-1, D2 antagonist)
CCn1cc(/C=N/NC(=O)c2cc3c(ccc4ccccc43)o2)c2ccccc21	D2 PAM-1 inconclusive, D2 PAM-2 35
COc1ccc(C)c2sc(N(Cc3cccnc3)C(=O)c3cccs3)nc12	none (no result: D2 ag-1, D2 PAM-1, D2 antagonist)
CCN(CC)c1ccc(C(=O)NCc2nc3cccnc3n2Cc2ccc(C)cc2)cc1	none (no result: D2 ag-1, D2 PAM-1, D2 antagonist)
COC(=O)c1c(NC(=O)CN2CCN(c3ccccc3OC)CC2)c2c(C)cccc2n1C	D2 ag-2 52 (no result: D2 ag-1, D2 PAM-1)
O=C(c1ccco1)N(Cc1ccccc1)Cc1ccccn1	D2 antagonist 56.6
CCOC(=O)c1cc(NC(=O)c2ccc(C)cc2)c(=O)n2c1oc1ccc(Cl)cc12	none (no result: D2 ag-1, D2 PAM-1, D2 antagonist)
N#CC1=C(c2ccccc2)/C(=C/c2ccccc2)OC1=O	D2 antagonist 35
COc1ccc(OC)c(/C=C2/Sc3ccccc3C2=O)c1	D2 ag-2 34
COc1ccc(C(C)=O)cc1COC(=O)C1CC(=O)N(Cc2ccccc2)C1 (stereo not given)	D2 PAM-1 53.8
CC(C)c1ccc(NC(=O)c2cc3c(s2)-c2ccccc2SC3)cc1	none (no result: D2 ag-1, D2 PAM-1, D2 antagonist)
